Laboratory results as given in the supplement of paper PMC7411054.
Structures can show the parent of a compound that is named as a salt.

Tests used:
Test in all cases: lowest phenotypically active concentration; higher = less potent
Details in all cases: treatment time: 24 h
A549-ACTB-RAB5A = test system: A549-ACTB-RAB5A
How it was run: (§1)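 Cells from fifteen gene-edited reporter lines (A549, HepG2 and WPMY1) were treated for 24 h at 0.3, 1, 3 or 9 µM and imaged live, four wells per condition. Features were normalised per well to solvent control wells. A condition deviated if ≥3 of 4 wells passed the 95th percentile of control Euclidean distances and was reproducible if its median replicate Pearson correlation beat the 95th percentile of non-replicates; phenotypic activity needed both.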

A549-CANX-COX4 = test system: A549-CANX-COX4
How it was run: as §1

A549-GM130-SQSTM1 = test system: A549-GM130-SQSTM1
How it was run: as §1

A549-TP53BP1-CLTA = test system: A549-TP53BP1-CLTA
How it was run: as §1

A549-TUBA1B-RELA = test system: A549-TUBA1B-RELA
How it was run: as §1

HepG2-TP53BP1-CLTA = test system: HepG2-TP53BP1-CLTA
How it was run: as §1

HepG2-TUBA1B-RELA = test system: HepG2-TUBA1B-RELA
How it was run: as §1

WPMY1-ACTB-RAB5A = test system: WPMY1-ACTB-RAB5A
How it was run: as §1

WPMY1-CANX-COX4 = test system: WPMY1-CANX-COX4
How it was run: as §1

WPMY1-TUBA1B-RELA = test system: WPMY1-TUBA1B-RELA
How it was run: as §1

Measured: lowest phenotypically active concentration

COc1ccc(CCN2CCC(Nc3nc4ccccc4n3Cc3ccc(F)cc3)CC2)cc1 [astemizole]
3 µM: A549-TP53BP1-CLTA | HepG2-TP53BP1-CLTA | WPMY1-ACTB-RAB5A | WPMY1-CANX-COX4 | WPMY1-TUBA1B-RELA
1 µM: A549-ACTB-RAB5A | A549-TUBA1B-RELA | HepG2-TUBA1B-RELA
≤ 0.3 µM: A549-GM130-SQSTM1
9 µM: A549-CANX-COX4

CC[C@@H]1C=CC=CC[C@H](C)[C@@H](O)[C@](C)(O)C(=O)[C@H](C)[C@@H](O)[C@H](C)C(=O)[C@H](C)[C@@H](O)[C@H](C)C=CC(=O)O[C@H]2[C@@H](C)[C@@H](CC1)O[C@@]1(CC[C@@H](C)[C@@H](C[C@H](C)O)O1)[C@@H]2C [Oligomycin A]
≤ 0.3 µM: A549-ACTB-RAB5A | A549-CANX-COX4 | A549-GM130-SQSTM1 | A549-TP53BP1-CLTA | A549-TUBA1B-RELA | HepG2-TP53BP1-CLTA | HepG2-TUBA1B-RELA
1 µM: WPMY1-CANX-COX4

C[C@@]1(CO)[C@H](O)CC[C@@]2(C)[C@H]1CC[C@H]1C[C@@H]3C[C@@]12CC[C@]3(O)CO [Aphidicolin]
≤ 0.3 µM: A549-ACTB-RAB5A | A549-CANX-COX4 | A549-GM130-SQSTM1 | A549-TP53BP1-CLTA | A549-TUBA1B-RELA | HepG2-TP53BP1-CLTA | HepG2-TUBA1B-RELA | WPMY1-ACTB-RAB5A | WPMY1-CANX-COX4 | WPMY1-TUBA1B-RELA

CC[C@@H](C(=O)[C@@H](C)[C@@H](O)[C@H](C)[C@@H]1O[C@@H]([C@@H](CC)C(=O)O)CC[C@@H]1C)[C@H]1O[C@]2(C=C[C@@H](O)[C@]3(CC[C@@](C)([C@H]4CC[C@](O)(CC)[C@H](C)O4)O3)O2)[C@H](C)C[C@@H]1C [Salinomycin Sodium]
1 µM: A549-CANX-COX4 | HepG2-TP53BP1-CLTA
≤ 0.3 µM: A549-ACTB-RAB5A | A549-GM130-SQSTM1 | A549-TP53BP1-CLTA | A549-TUBA1B-RELA | HepG2-TUBA1B-RELA | WPMY1-ACTB-RAB5A | WPMY1-CANX-COX4 | WPMY1-TUBA1B-RELA

C=C1[C@@H](O)C2C=CC[C@H](C)C(=O)[C@](C)(O)C=C[C@@H](OC(C)=O)[C@]23C(=O)N[C@H](Cc2ccccc2)[C@@H]3[C@@H]1C (some centres not stated) [Cytochalasin D]
≤ 0.3 µM: A549-ACTB-RAB5A | A549-CANX-COX4 | A549-GM130-SQSTM1 | A549-TP53BP1-CLTA | A549-TUBA1B-RELA | HepG2-TP53BP1-CLTA | HepG2-TUBA1B-RELA | WPMY1-ACTB-RAB5A | WPMY1-CANX-COX4 | WPMY1-TUBA1B-RELA

C[C@H](CCC(=O)O)C[C@H](C)C[C@H](C)C(=O)/C=C(\O)[C@H](C)C[C@H](C)C/C=C/[C@@H](C)[C@@H](O)[C@@H](C)[C@@H](O)C[C@@H]1CC[C@@](C)([C@H]2CC[C@@](C)([C@@H](C)O)O2)O1 [Ionomycin free acid]
3 µM: WPMY1-ACTB-RAB5A
9 µM: A549-CANX-COX4 | HepG2-TUBA1B-RELA | WPMY1-CANX-COX4

COc1ccc(C[C@H]2NC[C@H](O)[C@H]2OC(C)=O)cc1 [Anisomycin]
≤ 0.3 µM: A549-ACTB-RAB5A | A549-CANX-COX4 | A549-GM130-SQSTM1 | A549-TP53BP1-CLTA | A549-TUBA1B-RELA | HepG2-TP53BP1-CLTA | HepG2-TUBA1B-RELA | WPMY1-ACTB-RAB5A | WPMY1-CANX-COX4 | WPMY1-TUBA1B-RELA

CCN1CCN(C(=O)Cc2ccc(Nc3ncc(F)c(Nc4ccc(C(=O)Nc5ccccc5Cl)cc4)n3)cc2)CC1
1 µM: A549-ACTB-RAB5A | A549-CANX-COX4 | A549-GM130-SQSTM1 | A549-TP53BP1-CLTA | A549-TUBA1B-RELA | WPMY1-ACTB-RAB5A | WPMY1-TUBA1B-RELA
≤ 0.3 µM: HepG2-TP53BP1-CLTA | HepG2-TUBA1B-RELA

COc1cc2c(cc1O)C[C@H]1c3c(cc(O)c(OC)c3-2)CCN1C [Boldine]
9 µM: A549-GM130-SQSTM1 | A549-TUBA1B-RELA

C[C@H]1CC[C@@H]2N(C1)C[C@H]1[C@@H]3C[C@H]4[C@@H](CC(=O)[C@H]5C[C@@H](O)CC[C@@]54C)[C@@H]3CC[C@H]1[C@]2(C)O [Imperialine]
≤ 0.3 µM: WPMY1-ACTB-RAB5A | WPMY1-CANX-COX4

O=C1C=C2C=C[C@@H]3C[C@@]2(O1)[C@H]1CCCCN31 [Securinine]
9 µM: WPMY1-TUBA1B-RELA

CC(C)C[C@H]1C(=O)N2CCC[C@H]2[C@]2(O)O[C@](NC(=O)[C@@H]3C=C4c5cccc6[nH]c(Br)c(c56)C[C@H]4N(C)C3)(C(C)C)C(=O)N12 [bromocriptine]
9 µM: A549-TP53BP1-CLTA | HepG2-TP53BP1-CLTA | HepG2-TUBA1B-RELA

C=C1C/C(=C\C)C(=O)O[C@@H]2CCN3CC=C(COC(=O)[C@]1(C)O)[C@H]23 [Seneciphylline]
9 µM: HepG2-TP53BP1-CLTA

C[C@@H]1C[C@@H]([C@H](O)CC2CC(=O)NC(=O)C2)C(=O)[C@@H](C)C1 [Cycloheximide]
≤ 0.3 µM: A549-CANX-COX4 | A549-TP53BP1-CLTA | HepG2-TUBA1B-RELA | WPMY1-CANX-COX4 | WPMY1-TUBA1B-RELA
3 µM: HepG2-TP53BP1-CLTA
1 µM: WPMY1-ACTB-RAB5A

C[C@H]1C(=O)O[C@@H]2CCN3CC=C(COC(=O)[C@](C)(O)[C@]1(C)O)[C@H]23 [Monocrotaline]
3 µM: A549-TUBA1B-RELA

N[C@@H]1C[C@H]1c1cc(F)cc(F)c1OCc1ccccc1
9 µM: WPMY1-ACTB-RAB5A

Cc1sc2c(c1C)C(c1ccc(Cl)cc1)=N[C@H](CC(=O)OC(C)(C)C)c1nnc(C)n1-2
9 µM: WPMY1-TUBA1B-RELA

O=C1NC(=S)N(c2cccc(Br)c2)C(=O)/C1=C/c1ccco1
9 µM: A549-TUBA1B-RELA | HepG2-TUBA1B-RELA | WPMY1-CANX-COX4 | WPMY1-TUBA1B-RELA
3 µM: WPMY1-ACTB-RAB5A

Cc1c(C(=O)c2cccc3ccccc23)c2cccc3c2n1[C@H](CN1CCOCC1)CO3 [WIN 55,212-2 mesylate]
9 µM: A549-GM130-SQSTM1 | WPMY1-ACTB-RAB5A | WPMY1-CANX-COX4

C=C(C)[C@H]1Cc2c(ccc3c2O[C@@H]2COc4cc(OC)c(OC)cc4[C@@H]2C3=O)O1 [Rotenone]
≤ 0.3 µM: A549-CANX-COX4 | A549-TP53BP1-CLTA | HepG2-TP53BP1-CLTA | HepG2-TUBA1B-RELA | WPMY1-ACTB-RAB5A
1 µM: WPMY1-CANX-COX4 | WPMY1-TUBA1B-RELA

C[C@H](N)Cc1ccccc1 [dextroamphetamine]
3 µM: A549-ACTB-RAB5A | A549-GM130-SQSTM1 | A549-TUBA1B-RELA

C[C@@H](CO)NC(=O)[C@@H]1C=C2c3cccc4[nH]cc(c34)C[C@H]2N(C)C1 [Ergobasine]
9 µM: A549-GM130-SQSTM1 | A549-TP53BP1-CLTA | WPMY1-CANX-COX4

C/C=C(/C)C(=O)O[C@H]1CC[C@@]2(C)[C@@H]3CC[C@H]4[C@]5(O)C[C@H](O)[C@@]6(O)[C@@H](CN7C[C@@H](C)CC[C@H]7[C@@]6(C)O)[C@]5(O)C[C@@]42O[C@]13O [Veratrine]
9 µM: HepG2-TUBA1B-RELA

C[C@]12CC[C@H](O)C[C@H]1CC[C@@H]1[C@@H]2CC[C@]2(C)[C@@H](C3=CC(=O)OC3)CC[C@]12O [Digitoxigenin]
≤ 0.3 µM: A549-CANX-COX4 | A549-TP53BP1-CLTA | HepG2-TUBA1B-RELA | WPMY1-ACTB-RAB5A | WPMY1-CANX-COX4 | WPMY1-TUBA1B-RELA
1 µM: HepG2-TP53BP1-CLTA

C[C@H]1CCCC=C[C@@H]2C[C@H](O)C[C@H]2[C@H](O)C=CC(=O)O1 [brefeldin-a]
≤ 0.3 µM: A549-CANX-COX4 | A549-TP53BP1-CLTA | HepG2-TP53BP1-CLTA | HepG2-TUBA1B-RELA | WPMY1-ACTB-RAB5A | WPMY1-CANX-COX4 | WPMY1-TUBA1B-RELA

CC[C@@H](C)C(=O)O[C@H]1[C@H](O)[C@H]2[C@@H](CN3C[C@@H](C)CC[C@H]3[C@@]2(C)O)C2C[C@]34O[C@]5(O)[C@@H](OC(=O)[C@](C)(O)CC)CC[C@@]3(C)[C@@H]5[C@@H](OC(C)=O)[C@@H](OC(C)=O)[C@H]4[C@@]21O (some centres not stated) [Protoveratrine A]
3 µM: A549-GM130-SQSTM1
